About 83,000 compounds went through this panel and 20% of them were active in at least one assay; those are over-represented in the sample as a whole.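 Step 1: grow cells in 96-well plates. Step 2: add test compound at a single concentration. Step 3: incubate 48 h. Step 4: record percent growth.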 A number with no mark means an inactive call. Activity calls are given as the source filed them.

For the experiment, the system named is OVCAR-4 ovarian. Nature of the experiment: NCI-60 one-dose screen, 48 h (100 = growth as untreated, 0 = no growth, -100 = all killed). The settings on record: 10 µM unless noted. The method, then: Growth inhibition of the OVCAR-4 human tumor cell line is measured as a screen for anti-cancer activity. Cells are grown in 96 well plates and exposed to the test compound for 48 hours. Compounds are tested at a single concentration, which is 10^-5 M for most compounds. The reported endpoint is percent growth (GI% or GIPRCNT), where numbers from 0 - 100% represent growth inhibition, and numbers from -100% - 0 represent cell death. For example, a value of 40 represents 60% growth inhibition. A value of 0 means no net growth occurred over the course of the experiment. A value of -40 indicates 40% of cells at the beginning of the experiment died by the end of the experiment. A value of -100 means all cells are dead at the end of the experiment.
NCI-60 Human Tumor Cell Lines Screen was performed using the standard one-dose NCI protocol, which is described in more detail at https://dtp.cancer.gov/discovery_development/nci-60/default.htm.
Compounds with GIPRCNT values below 10 were considered active. Activity score was based on GIPRCNT using the following formula: […]
Score is 0 for GIPRCNT values of 100 or above, 50 for GIPRCNT values of 0, and 100 for GIPRCNT values of -100.
Consider `CCOC(=O)c1nc(Nc2cc(C)[nH]n2)c2ccccc2n1`, for which the growth is 82.5%.

As to `CCCCCCCCCCCCCC1=NCCN1CCO`, the growth is 169%.

Take `COc1ccc(/C=c2/c(=O)[nH]c3nc4sc(C)c(C)c4c(=O)n23)cc1`: the growth is 81.8%.

As to `O=C(CN1CCN(c2cc3c(cc2F)c(=O)c(C(=O)O)cn3C2CC2)CC1)Nc1nc(-c2ccccc2)cs1`, the growth is 97.5%.

As to `O=c1c2cccc3c(NC4CCCCC4)ccc(c32)c2nc3ccccc3n12`, the growth is 80.1%.

As for `COc1cc(-c2c3sc(=O)[nH]c3nc3c2c(=O)[nH]n3C(C)C)cc2c1OCO2`, the growth was 86%.

Turning to `Cc1ccc2c(NCCCN(C)C)c3c(C)nn(C)c3nc2c1`, the growth is 28.7%.

`COc1ccc(-c2nn(-c3ccccc3)cc2/C=C/C(=O)OCc2cn(-c3ccc(F)c(Cl)c3)nn2)cc1`: the growth was 66.9%.

Turning to `COc1cc(C2CC(=O)Nc3c2cnn3Cc2ccco2)cc2c1OCCO2` (stereo not given), the growth was 94.3%.

On to `CC/C(Cc1ccccc1)=C(\c1ccc(OCCN2CCCC2)cc1)c1ccc(OC(C)=O)cc1`, for which the growth was 79%.

In the case of `C[C@@H]1CC[C@@H]2[C@@H]1[C@H](OC(=O)/C=C/c1ccccc1)[C@]1(C3CCCCC3)C[C@@H](OC(=O)CO)[C@@]2(C)O1`, the growth was 74.8%.

Consider `CC1=C(NCCN2CCCC2)C(=O)c2c(OCc3ccc(F)c(Cl)c3)cccc2C1=O`, for which the growth was 70.5%.

`O=C(Nc1ccc(F)cc1)Nc1ccc(CCO)cc1`: the growth was 97.6%.

Regarding `COc1cc(NC(N)=NCC(C)(C)COc2ccc(C(F)(F)F)cc2)cnc1C#N`, the growth is 65.8%.

On to `CCCCCCCCCCCCS(=O)CC(C)O` (stereo not given), for which the growth is 101%.

`CCOC(=O)/C=C/C(=O)[C@H](CC(C)C)NC(=O)[C@H](Cc1ccccc1)NC(=O)OCc1ccccc1`: the growth is 91.9%.

As to `COc1ccc(-c2csc(NC(=O)CN3CCN(c4cc5c(cc4F)c(=O)c(C(=O)O)cn5C4CC4)CC3)n2)cc1`, the growth was 40.8%.

Take `CC(C)(C)n1cc(-c2ccnc(NCCNS(=O)(=O)c3ccccc3)c2)c(-c2cccc(O)c2)n1`: the growth was 60.6%.

As for `C=C(C[n+]1ccccc1)[C@@H]1CC[C@]2(C(=O)OC)CC[C@]3(C)[C@H](CC[C@@H]4[C@@]5(C)CC[C@H](O)C(C)(C)[C@@H]5CC[C@]43C)[C@@H]12`, the growth is 99.7%.

In the case of `N=c1c2ccccc2nc2n1CCCCC2`, the growth was 107%.

On to `CCCCNc1ccc2c3c1cccc3c(=O)n1c3ccccc3nc21`, for which the growth was 85.8%.

Regarding `Nc1nc(SCc2ccccc2)c2ncn(C3CCCC3)c2n1`, the growth was 101%.

`CCN(CC)c1ccc(/C=C/C2=[N+](C)c3ccccc3C2(C)C)cc1`: the growth is 40.6%.

Regarding `CS(CCCCN=C=S)=NC(=O)c1c(F)c(F)c(F)c(F)c1F` (stereo not given), the growth was 74.4%.

Turning to `Nc1cccc(NC(=O)C(=O)Nc2cccc(N)c2)c1`, the growth was 126%.

As to `COc1ccc(C/C(C)=C(\c2ccc(Cl)cc2)c2ccc(OCCN3CCCCCC3)cc2)cc1`, the growth is 95.7%.

Consider `COc1ccc(S(=O)(=O)NCCNc2nccc(-c3c(-c4cccc(N)c4)nc4sccn34)n2)cc1`, for which the growth was 82.4%.

Turning to `CC(=O)/C(=C/c1cccc(Cl)c1)C(=O)c1ccccc1`, the growth was 89.6%.

As for `O=C1NC(=O)C(CC(=O)n2c(-c3ccccc3)nc3ccccc32)C(=O)N1`, the growth was 103%.

Regarding `COC(/C=C/c1ccc([N+](=O)[O-])cc1)OC`, the growth was 96.6%.

With `O=C1OC2C(I)C3CC2C1C3c1ccccc1` (stereo not given), the growth is 96.3%.

Regarding `CCOC(=O)CC(=O)c1c(C)cc(C)cc1C`, the growth was 113%.

Turning to `COc1ccc(C2c3ccc4ccccc4c3Oc3ncnc(N)c32)cc1` (stereo not given), the growth is 89%.

Regarding `CCN(CC)CCC(=O)Nc1ccc(Cn2nnc3c2C(=O)c2nnn(Cc4ccc(NC(=O)CCN(CC)CC)cc4)c2C3=O)cc1`, the growth is -72.7% (active).

In the case of `CCOC(=O)C(CC)n1c(=O)c2cc(OC)c(OC)cc2c2cnc3[nH]ccc3c21` (stereo not given), the growth was 93.3%.

As to `Cn1c2ccccc2c2c3c(c4c5ccccc5[nH]c4c21)C(=O)N(N)C3=O`, the growth was 73%.

For `C/C(Cc1ccc(Cl)cc1)=C(\c1ccc(OCCN2CCCCCC2)cc1)c1ccc(OC(=O)Cc2ccccc2)cc1`, the growth is 85%.

In the case of `Nc1nc(-c2ccc(F)cc2)cc(-c2cnn(-c3ccccc3)n2)n1`, the growth was 111%.

Take `COc1ccc(/C=N\NC(=O)CN2CCN(c3cc4c(cc3F)c(=O)c(C(=O)N/N=C/c3ccc(OC)cc3)cn4C3CC3)CC2)cc1`: the growth is 80.7%.

For `CC1=C(NCCN2CCCC2)C(=O)c2c(OCc3cccc(Cl)c3)cccc2C1=O`, the growth is 73.1%.

The record behind these values is PubChem BioAssay (NCI).
